Three compounds from PubChem BioAssay (EPA / NIEHS) can be followed below.

Records with an inconclusive call do not appear. Activity calls are given as the source filed them. How the source made its calls: active means hit-call score of the fitted dose curve at least 0.9, where 1 is the maximum; inconclusive means response in the unintended direction; inactive means score below 0.9.

This assay concerns the target Thyroid hormone receptor alpha (Rattus norvegicus) + Thyroid hormone receptor beta (Rattus norvegicus) (UniProt P18113+P63059). Description: TOX21_TR_LUC_GH3_Antagonist_Followup: Tox21 GH3 Thyroid Hormone Receptor Antagonism Luciferase Follow-Up Assay (AID 2283942). The procedure, abridged: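 Rat pituitary GH3 cells with a TRα/TRβ-driven luciferase reporter, 5 h attachment, then 15 concentrations (92 uM to 5nM final) plus 1.0 nM T3 agonist, 24 h at 37C/5% CO2. ONE-Glo luminescence; signal change fitted against DMSO baseline.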
Consider `Cc1nccn1-c1ccc(Sc2cccc(C3(C(N)=O)CCOCC3)c2)cc1`, for which the AC50 (as a rule, the midpoint of the concentration-response curve, whichever way the signal moves) is 32.9 µM (active). As for `COc1cc2c(c(OC)c1OC)-c1ccc(OC)c(=O)cc1[C@@H](NC(C)=O)CC2`, the result was inactive.

For `Nc1ccn([C@@H]2O[C@H](CO)[C@@H](O)[C@@H]2O)c(=O)n1`, the result was inactive.
